Results reported in PubChem BioAssay AID1159580 (chemical genetic matrix, 2015).
Screen size: about 5,500 compounds; about 2,000 (36%) were called active. Not shown: some 18% with an inconclusive outcome. No stated cut-off is given here; in the data, active means normalized growth mostly below about 0.91 (no sharp cut-off); inconclusive means no clear call, values can overlap the other calls; inactive means mostly above about 0.92. This is one part of the list.

Assay: chemical genetic growth profiling, strain panel (AID 1159580);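 further: tested at 20 µM; growth read once vehicle control cultures reached saturation at 30 °C; 1 = growth at the plate median or of vehicle wells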
Conditions: S. cerevisiae deletion strains, growth OD

Measured: normalized growth

O=C(/C=C/c1ccc(O)c(O)c1)OCCc1ccccc1
inactive: locus YAL021C, strain ccr4, stronger effect = lower value 0.937 | locus YAL040C, strain CLN3, stronger effect = lower value 1.08 | locus YBR171W, strain sec66, stronger effect = lower value 0.911 | locus YDL005C, strain med2, stronger effect = lower value 0.964 | locus YDL040C, strain nat1, stronger effect = lower value 0.96 | locus YDR001C, strain nth1, stronger effect = lower value 0.933 | locus YDR159W, strain sac3, stronger effect = lower value 0.916 | locus YDR363W, strain ESC2, stronger effect = lower value 0.98 | locus YEL037C, strain rad23, stronger effect = lower value 0.938 | locus YFR010W, strain ubp6, stronger effect = lower value 0.906 | locus YGL167C, strain pmr1, stronger effect = lower value 0.941 | locus YGL240W, strain doc1, stronger effect = lower value 0.927 | locus YJL115W, strain asf1, stronger effect = lower value 0.989 | locus YJL154C, strain vps35, stronger effect = lower value 0.962 | locus YLR113W, strain HOG1, stronger effect = lower value 0.862 | locus YLR357W, strain rsc2, stronger effect = lower value 0.88 | locus YLR370C, strain arc18, stronger effect = lower value 0.944 | locus YLR384C, strain iki3, stronger effect = lower value 0.972 | locus YNL197C, strain WHI3, stronger effect = lower value 0.897 | locus YNL224C, strain SQS1, stronger effect = lower value 0.937 | locus YNL322C, strain KRE1 (second series), stronger effect = lower value 0.963 | locus YNR049C, strain mso1, stronger effect = lower value 0.944 | locus YOR080W, strain dia2, stronger effect = lower value 0.961 | locus YPL106C, strain sse1, stronger effect = lower value 0.882 | locus YPL241C, strain CIN2, stronger effect = lower value 0.964 | locus YPL256C, strain CLN2, stronger effect = lower value 0.854
active: locus YAL026C, strain drs2, stronger effect = lower value 0.671 | locus YAL030W, strain snc1, stronger effect = lower value 0.889 | locus YBL061C, strain skt5, stronger effect = lower value 0.767 | locus YBR009C, strain hhf1, stronger effect = lower value 0.781 | locus YBR023C, strain chs3, stronger effect = lower value 0.774 | locus YBR231C, strain swc5, stronger effect = lower value 0.587 | locus YBR279W, strain paf1, stronger effect = lower value 0.848 | locus YCL011C, strain gbp2, stronger effect = lower value 0.751 | locus YCL016C, strain dcc1, stronger effect = lower value 0.774 | locus YCL061C, strain MRC1, stronger effect = lower value 0.851 | locus YCL069W, strain vba3, stronger effect = lower value 0.913 | locus YCR088W, strain abp1, stronger effect = lower value 0.841 | locus YDR069C, strain doa4, stronger effect = lower value 0.804 | locus YDR137W, strain rgp1, stronger effect = lower value 0.589 | locus YDR195W, strain ref2 1.19 [resistant] | locus YDR297W, strain sur2, stronger effect = lower value 0.87 | locus YDR334W, strain swr1, stronger effect = lower value 0.641 | locus YDR335W, strain msn5, stronger effect = lower value 0.868 | locus YDR392W, strain spt3, stronger effect = lower value 0.116 | locus YEL003W, strain gim4, stronger effect = lower value 0.691 | locus YEL061C, strain CIN8 (second series), stronger effect = lower value 0.693 | locus YER002W, strain NOP16, stronger effect = lower value 0.896 | locus YER015W, strain faa2, stronger effect = lower value 0.775 | locus YER016W, strain bim1, stronger effect = lower value 0.868 | locus YER111C, strain swi4, stronger effect = lower value 0.808 | locus YER155C, strain BEM2 (second series), stronger effect = lower value 0.463 | locus YGL173C, strain kem1, stronger effect = lower value 0.796 | locus YGL227W, strain vid30, stronger effect = lower value 0.287 | locus YGL253W, strain hxk2, stronger effect = lower value 0.749 | locus YGR078C, strain PAC10, stronger effect = lower value 0.881 | locus YGR229C, strain SMI1, stronger effect = lower value 0.357 | locus YHR013C, strain ard1, stronger effect = lower value 0.683 | locus YHR027C, strain rpn1, stronger effect = lower value 0.857 | locus YHR030C, strain SLT2, stronger effect = lower value 0.837 | locus YHR079C, strain IRE1, stronger effect = lower value 0.803 | locus YHR142W, strain chs7, stronger effect = lower value 0.592 | locus YJL092W, strain hpr5, stronger effect = lower value 0.891 | locus YJL095W, strain BCK1 (second series), stronger effect = lower value 0.644 | locus YJL095W, strain BCK1, stronger effect = lower value 0.863 | locus YJL129C, strain trk1, stronger effect = lower value 0.522 | locus YJL164C, strain tpk1, stronger effect = lower value 0.766 | locus YJL166W, strain qcr8, stronger effect = lower value 0.807 | locus YJL187C, strain SWE1, stronger effect = lower value 0.851 | locus YJR066W, strain TOR1, stronger effect = lower value 0.742 | locus YJR075W, strain HOC1, stronger effect = lower value 0.858 | locus YKL160W, strain elf1, stronger effect = lower value 0.724 | locus YKR026C, strain gcn3, stronger effect = lower value 0.908 | locus YKR091W, strain srl3, stronger effect = lower value 0.928 | locus YLL001W, strain dnm1, stronger effect = lower value 0.832 | locus YLL026W, stronger effect = lower value 0.896 | locus YLL041C, strain sdh2, stronger effect = lower value 0.898 | locus YLR027C, strain aat2, stronger effect = lower value 0.774 | locus YLR221C, strain rsa3, stronger effect = lower value 0.69 | locus YLR258W, strain gsy2, stronger effect = lower value 0.844 | locus YLR262C, strain YPT6 (second series), stronger effect = lower value 0.493 | locus YLR320W, strain mms22, stronger effect = lower value 0.453 | locus YLR342W, strain FKS1, stronger effect = lower value 0.796 | locus YML120C, strain ndi1, stronger effect = lower value 0.686 | locus YMR058W, strain fet3, stronger effect = lower value 0.494 | locus YMR125W, strain sto1, stronger effect = lower value 0.615 | locus YMR129W, stronger effect = lower value 0.911 | locus YMR205C, strain PFK2, stronger effect = lower value 0.66 | locus YMR231W, strain pep5, stronger effect = lower value 0.759 | locus YNL071W, strain lat1, stronger effect = lower value 0.478 | locus YNL175C, strain NOP13, stronger effect = lower value 0.879 | locus YNL183C, strain NPR1, stronger effect = lower value 0.803 | locus YNL209W, strain ssb2, stronger effect = lower value 0.855 | locus YNL248C, strain rpa49, stronger effect = lower value 0.769 | locus YNL322C, strain KRE1, stronger effect = lower value 0.881 | locus YOR001W, strain rrp6, stronger effect = lower value 0.8 | locus YOR070C, strain gyp1, stronger effect = lower value 0.827 | locus YOR083W, strain WHI5 (second series), stronger effect = lower value 0.751 | locus YOR083W, strain WHI5, stronger effect = lower value 0.81 | locus YOR106W, strain vam3, stronger effect = lower value 0.573 | locus YOR231W, strain MKK1, stronger effect = lower value 0.857 | locus YOR265W, strain rbl2, stronger effect = lower value 0.881 | locus YOR270C, strain vph1, stronger effect = lower value 0.568 | locus YOR290C, strain snf2, stronger effect = lower value 0.748 | locus YPL051W, strain arl3, stronger effect = lower value 0.652 | locus YPL078C, strain atp4, stronger effect = lower value 0.855 | locus YPL240C, strain hsp82, stronger effect = lower value 0.845
